Laboratory results: PubChem BioAssay AID1159580 (chemical genetic matrix, 2015)
“And” between values parts separate entries of the source, which are not always exact repeats. Identical values can stand only once. Among all 5,500 compounds or so, about 2,000 (36%) were called active. Not shown: some 18% with an inconclusive outcome. No stated cut-off is given here; in the data, active means normalized growth mostly below about 0.91 (no sharp cut-off); inconclusive means no clear call, values can overlap the other calls; inactive means mostly above about 0.92. The list shows a part of the results.

Test: chemical genetic growth profiling, strain panel (AID 1159580);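 further: tested at 20 µM; growth read once vehicle control cultures reached saturation at 30 °C; 1 = growth at the plate median or of vehicle wells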
Details: growth OD

Measured: normalized growth

CCOC(=O)C1=C(C)NC(C)=C(C(=O)OC)C1c1cccc([N+](=O)[O-])c1 (stereo unspecified)
inactive: S. cerevisiae deletion strains, locus YJL187C, strain SWE1, stronger effect = lower value 1.01 | S. cerevisiae deletion strains, locus YJR043C, strain POL32, stronger effect = lower value 1.01 | S. cerevisiae deletion strains, locus YJR075W, strain HOC1, stronger effect = lower value 0.995 and 0.989 | S. cerevisiae deletion strains, locus YKL009W, strain mrt4, stronger effect = lower value 1.01 | S. cerevisiae deletion strains, locus YKL068W, stronger effect = lower value 0.996 | S. cerevisiae deletion strains, locus YKL085W, strain MDH1 (second series), stronger effect = lower value 0.997 | S. cerevisiae deletion strains, locus YKL085W, strain MDH1, stronger effect = lower value 0.997 | S. cerevisiae deletion strains, locus YKL160W, strain elf1, stronger effect = lower value 1.01 | S. cerevisiae deletion strains, locus YKL190W, strain CNB1, stronger effect = lower value 0.99 | S. cerevisiae deletion strains, locus YKR001C, strain vps1, stronger effect = lower value 1 | S. cerevisiae deletion strains, locus YKR026C, strain gcn3, stronger effect = lower value 0.999 | S. cerevisiae deletion strains, locus YKR091W, strain srl3, stronger effect = lower value 1 | S. cerevisiae deletion strains, locus YLL001W, strain dnm1, stronger effect = lower value 1.02 | S. cerevisiae deletion strains, locus YLL026W, stronger effect = lower value 1 | S. cerevisiae deletion strains, locus YLL041C, strain sdh2, stronger effect = lower value 1.02 | S. cerevisiae deletion strains, locus YLR027C, strain aat2, stronger effect = lower value 1.01 | S. cerevisiae deletion strains, locus YLR039C, strain RIC1, stronger effect = lower value 0.968 | S. cerevisiae deletion strains, locus YLR058C, strain SHM2, stronger effect = lower value 0.999 | S. cerevisiae deletion strains, locus YLR102C, strain apc9, stronger effect = lower value 1 | S. cerevisiae deletion strains, locus YLR221C, strain rsa3, stronger effect = lower value 1.01 | S. cerevisiae deletion strains, locus YLR258W, strain gsy2, stronger effect = lower value 1.01 | S. cerevisiae deletion strains, locus YLR262C, strain YPT6 (second series), stronger effect = lower value 0.959 | S. cerevisiae deletion strains, locus YLR262C, strain YPT6, stronger effect = lower value 0.946 | S. cerevisiae deletion strains, locus YLR268W, strain sec22, stronger effect = lower value 0.984 | S. cerevisiae deletion strains, locus YLR320W, strain mms22, stronger effect = lower value 1 | S. cerevisiae deletion strains, locus YLR330W, strain CHS5, stronger effect = lower value 1.01 | S. cerevisiae deletion strains, locus YLR342W, strain FKS1 (second series), stronger effect = lower value 1.01 | S. cerevisiae deletion strains, locus YLR342W, strain FKS1, stronger effect = lower value 1.01 | S. cerevisiae deletion strains, locus YLR357W, strain rsc2, stronger effect = lower value 1.02 | S. cerevisiae deletion strains, locus YLR370C, strain arc18, stronger effect = lower value 1.01 | S. cerevisiae deletion strains, locus YLR371W, strain rom2, stronger effect = lower value 1.01 | S. cerevisiae deletion strains, locus YLR384C, strain iki3, stronger effect = lower value 0.998 | S. cerevisiae deletion strains, locus YLR418C, strain cdc73, stronger effect = lower value 0.967 | S. cerevisiae deletion strains, locus YML016C, strain PPZ1, stronger effect = lower value 1 | S. cerevisiae deletion strains, locus YML032C, strain rad52, stronger effect = lower value 1.02 | S. cerevisiae deletion strains, locus YML120C, strain ndi1, stronger effect = lower value 1.01 | S. cerevisiae deletion strains, locus YML124C, strain tub3, stronger effect = lower value 1 | S. cerevisiae deletion strains, locus YMR058W, strain fet3, stronger effect = lower value 1.02 | S. cerevisiae deletion strains, locus YMR078C, strain ctf18, stronger effect = lower value 0.999 | S. cerevisiae deletion strains, locus YMR125W, strain sto1, stronger effect = lower value 1.01 | S. cerevisiae deletion strains, locus YMR129W, stronger effect = lower value 0.999 | S. cerevisiae deletion strains, locus YMR205C, strain PFK2, stronger effect = lower value 0.991 | S. cerevisiae deletion strains, locus YMR223W, strain ubp8, stronger effect = lower value 1.01 | S. cerevisiae deletion strains, locus YMR231W, strain pep5, stronger effect = lower value 1.01 | S. cerevisiae deletion strains, locus YMR263W, strain SAP30, stronger effect = lower value 1.01 and 0.981 | S. cerevisiae deletion strains, locus YMR307W, strain GAS1, stronger effect = lower value 0.931 | S. cerevisiae deletion strains, locus YNL067W, strain RPL9B, stronger effect = lower value 0.996 | S. cerevisiae deletion strains, locus YNL071W, strain lat1, stronger effect = lower value 1.01 | S. cerevisiae deletion strains, locus YNL128W, strain TEP1, stronger effect = lower value 0.994 and 1.01 | S. cerevisiae deletion strains, locus YNL153C, strain GIM3, stronger effect = lower value 0.999 and 0.961 | S. cerevisiae deletion strains, locus YNL209W, strain ssb2, stronger effect = lower value 1.01 | S. cerevisiae deletion strains, locus YNL224C, strain SQS1, stronger effect = lower value 0.979 | S. cerevisiae deletion strains, locus YNL233W, strain BNI4, stronger effect = lower value 0.995 | S. cerevisiae deletion strains, locus YNL248C, strain rpa49, stronger effect = lower value 1.01 | S. cerevisiae deletion strains, locus YNL250W, strain rad50, stronger effect = lower value 1.01 | S. cerevisiae deletion strains, locus YNL271C, strain bni1, stronger effect = lower value 1.01 | S. cerevisiae deletion strains, locus YNL298W, strain CLA4, stronger effect = lower value 1.02 | S. cerevisiae deletion strains, locus YNL307C, strain MCK1, stronger effect = lower value 1.01 | S. cerevisiae deletion strains, locus YNL322C, strain KRE1 (second series), stronger effect = lower value 1.01 | S. cerevisiae deletion strains, locus YNL322C, strain KRE1, stronger effect = lower value 1 and 0.995 | S. cerevisiae deletion strains, locus YNR049C, strain mso1, stronger effect = lower value 1.01 | S. cerevisiae deletion strains, locus YNR052C, strain pop2, stronger effect = lower value 1.01 | S. cerevisiae deletion strains, locus YOL006C, strain TOP1, stronger effect = lower value 1.01 | S. cerevisiae deletion strains, locus YOL012C, strain htz1 0.79 | S. cerevisiae deletion strains, locus YOL147C, strain pex11, stronger effect = lower value 1.01 | S. cerevisiae deletion strains, locus YOR001W, strain rrp6, stronger effect = lower value 1.03 | S. cerevisiae deletion strains, locus YOR061W, strain CKA2, stronger effect = lower value 0.988 | S. cerevisiae deletion strains, locus YOR069W, strain VPS5, stronger effect = lower value 0.997 | S. cerevisiae deletion strains, locus YOR070C, strain gyp1, stronger effect = lower value 1.01 | S. cerevisiae deletion strains, locus YOR080W, strain dia2, stronger effect = lower value 1.01 | S. cerevisiae deletion strains, locus YOR083W, strain WHI5, stronger effect = lower value 1 | S. cerevisiae deletion strains, locus YOR106W, strain vam3, stronger effect = lower value 1.01 | S. cerevisiae deletion strains, locus YOR136W, strain idh2, stronger effect = lower value 1.02 | S. cerevisiae deletion strains, locus YOR144C, strain elg1, stronger effect = lower value 1 | S. cerevisiae deletion strains, locus YOR184W, strain ser1, stronger effect = lower value 1.01 | S. cerevisiae deletion strains, locus YOR265W, strain rbl2, stronger effect = lower value 1 | S. cerevisiae deletion strains, locus YOR270C, strain vph1, stronger effect = lower value 1.03 | S. cerevisiae deletion strains, locus YOR290C, strain snf2, stronger effect = lower value 1.01 | S. cerevisiae deletion strains, locus YOR316C, strain cot1, stronger effect = lower value 1 | S. cerevisiae deletion strains, locus YPL051W, strain arl3, stronger effect = lower value 1 | S. cerevisiae deletion strains, locus YPL055C, strain LGE1, stronger effect = lower value 0.95 and 1 | S. cerevisiae deletion strains, locus YPL078C, strain atp4, stronger effect = lower value 1.03 | S. cerevisiae deletion strains, locus YPL106C, strain sse1, stronger effect = lower value 1.04 | S. cerevisiae deletion strains, locus YPL240C, strain hsp82, stronger effect = lower value 1.01 | S. cerevisiae deletion strains, locus YPL241C, strain CIN2, stronger effect = lower value 0.977 | S. cerevisiae deletion strains, locus YPR119W, strain clb2, stronger effect = lower value 1 | S. cerevisiae deletion strains, locus YPR141C, strain kar3, stronger effect = lower value 1 | S. cerevisiae deletion strains, locus YPR163C, strain tif3, stronger effect = lower value 1.01 | S. cerevisiae deletion strains, locus YPR167C, strain met16, stronger effect = lower value 0.998 | S. cerevisiae deletion strains, strain wtn01, stronger effect = lower value 0.987 | S. cerevisiae strains, strain wild type, stronger effect = lower value 0.982
